Results on 7 molecules are retold here after PubChem BioAssay (NCATS).

Results filed as inconclusive are left out. Activity calls are given as the source filed them. Unless noted, calls follow the shape of the full dose curve.

A short description of assay [1]: qHTS assay for small molecule antagonists of peroxisome proliferator-activated receptor delta signaling (AID 588535; active = well fitted inhibition curve with a large enough effect in the signal ratio, with a control signal flat, not every such curve was filed as active; the % refers to the signal ratio;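 as to max response: cells co-treated with a PPAR-delta agonist as stimulator during compound exposure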). The settings on record: HEK293T PPARd-UAS-bla, beta-lactamase FRET ratio, 18 h; 460 nm channel. In a few lines:
(§1)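 Antagonist-mode qHTS using GeneBLAzer PPAR-delta-UAS-bla HEK293T cells; compound exposure 18 hrs at 37 C over a titration. Ratiometric CCF4 fluorescence at 460/530 nm; concentration-response points fitted to the Hill equation.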
In general terms: qHTS replaces the single test concentration by a dilution series.

The target of assay [2] is Peroxisome proliferator-activated receptor delta (Homo sapiens) (UniProt Q03181). Described as above. In a few lines:
as §1

Assay [3] has as its target Vitamin D3 receptor (Homo sapiens) (UniProt P11473). Nature of the assay: qHTS assay for small molecule antagonists of vitamin D receptor signaling (AID 588541).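 Also: receptor activated by calcitriol during compound treatment; series mostly up to about 77 µM; % is scaled to controls: 0 for no effect and ±100 for the full control effect.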 Put shortly: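 Antagonist-mode beta-lactamase reporter assay: HEK293T VDR-UAS-bla cells were exposed to titrated compound alongside 1-alpha,25-dihydroxyvitamin D3 at 3 nM final for 16 h. Values were normalized to the 50 nM agonist control and DMSO basal, with IC50 and efficacy from Hill equation fits.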

Assay [4] shares this target. In words: qHTS assay for small molecule agonists of vitamin D receptor signaling (AID 588543).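 Also: 0% = DMSO basal and 100% = reference agonist control.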 Put shortly: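 GeneBLAzer VDR-UAS-bla HEK293T cells in 2% charcoal-stripped FBS medium were dosed with compound titrations for 16 h at 37 °C; CCF4 β-lactamase readout (405 nm ex, 460/530 nm em). EC50 and efficacy from Hill fits, normalized to 50 nM calcitriol (100%) and DMSO (0%).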

Assay [5] can be described thus: qHTS assay for small molecule agonists of retinoid X receptor alpha signaling (AID 588544).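 As to activation: 0% = DMSO basal wells and 100% = reference agonist.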 The settings on record: HEK293T RXRa-UAS-bla, beta-lactamase reporter, 18 h; 530 nm emission.
Assay [6] concerns the target Retinoic acid receptor RXR-alpha (Homo sapiens) (UniProt P19793). The description is as above.
Assay [7] concerns the target Thyroid hormone receptor beta (Homo sapiens) (UniProt P10828). In words: qHTS assay for small molecule agonists of thyroid hormone receptor beta signaling (AID 588545).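 Also: 0% = DMSO only and 100% = 10 nM T3.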 Put shortly: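 Stimulation of a TR-driven beta-lactamase reporter was quantified in GripTite HEK 293 cells. Compound series ran for 18 hrs; curves were normalized to T3 and DMSO controls and fitted to yield EC50.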

Assay [8] can be described thus: qHTS assay for small molecule antagonists of retinoid X receptor alpha signaling (AID 588546; active = well fitted inhibition curve with a large enough effect in the signal ratio, with a control signal flat, not every such curve was filed as active; the % refers to the signal ratio;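 also: cells stimulated with 9-cis-retinoic acid as agonist; % is scaled to controls: 0 for no effect and ±100 for the full control effect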). The settings on record: HEK293T RXRa-UAS-bla, beta-lactamase ratio, antagonist mode; measured here: W530 green channel, cytotoxicity proxy. Put shortly:
(§2)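 Beta-lactamase reporter inhibition, read as CCF4 fluorescence ratio (ex 405, em 460/530 nm) after 2 h at RT. HEK293T UAS-bla cells, 2500/well, were stimulated with 9-cis-RA at 500 or 100 nM final alongside test compound for 18 h at 37 C.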

Assay [9] addresses Retinoic acid receptor RXR-alpha (Homo sapiens) (UniProt P19793). The description is as above. The settings on record: HEK293T RXRa-UAS-bla, beta-lactamase ratio, antagonist mode. Put shortly: as §2
A short description of assay [10]: qHTS assay for small molecule activators of the p53 signaling pathway (AID 651743; active = well fitted activation curve with a large enough effect in the signal ratio, not every such curve was filed as active; the % refers to the signal ratio; also: series mostly up to about 92 µM; % of control where 0% means no effect). The settings on record: HCT-116 p53RE-bla, beta-lactamase FRET ratio, 16 h; activation: stronger effect = higher value. In a few lines: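 A beta-lactamase reporter under p53 response element control, stably carried by HCT-116 cells, reported pathway activation. Test compounds were applied for 16 hours at 37 C, and fluorescence was measured 2 hours after adding the B/G FRET substrate.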

A short description of assay [11]: qHTS assay for small molecule activators of the nuclear factor-kappa B (NF-kB) signaling pathway (AID 651749; active = well fitted activation curve with a large enough effect in the signal ratio; the % refers to the signal ratio; also: series mostly up to about 77 µM; % of control where 0% means no effect). The settings on record: NF-kB-bla ME-180 cells, beta-lactamase FRET ratio, 16 h; activation: stronger effect = higher value. Put shortly:
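FRET-based beta-lactamase detection in ME-180 cells reports NF-kB response-element-driven transcription following overnight (16 hr) compound treatment.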

Assay [12] in a line: qHTS assay for environmental chemicals that activate the Aryl hydrocarbon Receptor (AhR) signaling pathway (AID 651777; active = well fitted curve in the direction sought with a large enough effect; an effect the other way counts as inactive or inconclusive; also: % of control where 0% means no effect; nearly all actives have a fitted effect of over 15% in size). The settings on record: 1A2-DRE human hepatoma cells, luciferase, 24 h; activation: stronger effect = higher value. Put shortly:
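AhR activation is scored as a rise in luciferase from a stable DRE–CYP1A2 promoter construct in human hepatoma cells. Treatment lasts 24 hr at 37 C; detection uses One-Glo after 30 min at room temperature.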

For assay [13], the target named is Peroxisome proliferator-activated receptor alpha (Homo sapiens) (UniProt Q07869). Nature of the assay: qHTS assay for small molecule agonists of the peroxisome proliferator-activated receptor alpha (PPARalpha) signaling pathway (AID 651778; active = well fitted curve in the direction sought with a large enough effect; an effect the other way counts as inactive or inconclusive; also: % of control where 0% means no effect). The settings on record: PathHunter PPARalpha complementation, chemiluminescence, 6 h; max response: stronger effect = higher value. In a few lines: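 Chemiluminescence from complemented enzyme reported PPARalpha activation in cells after 6 hr of compound treatment at 37 C. The detection reagent was incubated for 60 min at room temperature, and compounds were scored as agonists.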

Assay [14] can be described thus: qHTS assay for small molecule agonists of the antioxidant response element (ARE) signaling pathway measured by Nrf2-dependant transcriptional activity (AID 720636; active = well fitted curve in the direction sought with a large enough effect in the repeat runs; an effect the other way counts as inactive or inconclusive;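 also: HepG2 cells with an ARE-driven luciferase reporter; % of control where 0% means no effect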). In a few lines: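 First, ARE-luc HepG2 cells attached for 6 hr at 37 C in 1% dialyzed FBS medium. Next, compound or DMSO was added and incubated 16 hr. Finally, ONE-Glo reagent was added and luminescence measured after 30 min.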

The nature of assay [15]: qHTS assay for small molecule agonists of the antioxidant response element (ARE) signaling pathway measured by Nrf2-dependant transcriptional activity - cell viability counter screen (AID 720653; active = well fitted curve in the direction sought with a large enough effect in the repeat runs; an effect the other way counts as inactive or inconclusive; also: % is scaled to controls: 0 for no effect and ±100 for the full control effect). The settings on record: ARE-bla HepG2 viability, CellTiter-Glo ATP luminescence, 16 h; max response: stronger effect = lower value. In a few lines: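 Cytotoxicity counter screen: intracellular ATP quantified by CellTiter-Glo luminescence in the same ARE-bla HepG2 plates, after 16 h compound exposure and a 2 h beta-lactamase substrate step.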

Assay [16] can be described thus: qHTS assay for cell viability of HEK293 cells (AID 743288; active = well fitted curve in the direction sought with a large enough effect; an effect the other way counts as inactive or inconclusive; also: % is scaled to controls: 0 for no effect and ±100 for the full control effect; nearly all actives have a fitted effect of over 50% in size). The settings on record: ATP luminescence (CellTiter-Glo), 18 h; max response: stronger effect = lower value. Put shortly:
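After 18 h compound exposure at 37 C, parental HEK293 cells (2,000/well) are lysed with CellTiter-Glo and luminescence is read following 30 min at room temperature.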

Assay [17] is described as follows: qHTS assay for cell viability of the p53RE-bla HCT-116 cell line (AID 743292; active = well fitted curve in the direction sought with a large enough effect; an effect the other way counts as inactive or inconclusive; also: % is scaled to controls: 0 for no effect and ±100 for the full control effect; nearly all actives have a fitted effect of over 55% in size). Put shortly:
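Quantitative high-throughput format: compounds in DMSO were pinned onto p53RE-bla HCT-116 cells (4,000/well) and incubated 16 h at 37 C. Total intracellular ATP, read by CellTiter-Glo luminescence, reflects viable cell number.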

For assay [18], the target named is Nuclear receptor subfamily 1 group I member 2 (Rattus norvegicus) (UniProt Q9R1A7). Nature of the assay: qHTS assay for small molecule activators of the rat pregnane X receptor (rPXR) signaling pathway (AID 651751; call rule not given here; also: 0% is about no effect). The settings on record: rPXR reporter cells, luciferase (One-Glo), 24 h.
Assay [19] in a line: qHTS assay for small molecule activators of the human pregnane X receptor (PXR) signaling pathway (AID 720659; call rule not given here; also: 0% is about no effect).
The target of assay [20] is Peroxisome proliferator-activated receptor gamma (Homo sapiens) (UniProt P37231). Nature of the assay: qHTS assay for small molecule agonists of peroxisome proliferator-activated receptor gamma signaling (AID 588536; active = well fitted curve in the direction sought with a large enough effect in the signal ratio, with a control signal flat, not every such curve was filed as active; the % refers to the signal ratio;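 also: 0% = DMSO basal wells and 100% = rosiglitazone at 2 µM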). In a few lines: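 This is an agonist-mode beta-lactamase reporter assay in HEK293 PPAR-gamma-UAS-bla cells with 1% charcoal/dextran FBS. Compound titrations ran 16 h at 37 C before CCF4 detection. EC50 and efficacy are Hill fits scaled to 2 uM rosiglitazone (100%) and DMSO basal.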
Peroxisome proliferator-activated receptor gamma (Homo sapiens), sequence (P37231 whole entry, looked up): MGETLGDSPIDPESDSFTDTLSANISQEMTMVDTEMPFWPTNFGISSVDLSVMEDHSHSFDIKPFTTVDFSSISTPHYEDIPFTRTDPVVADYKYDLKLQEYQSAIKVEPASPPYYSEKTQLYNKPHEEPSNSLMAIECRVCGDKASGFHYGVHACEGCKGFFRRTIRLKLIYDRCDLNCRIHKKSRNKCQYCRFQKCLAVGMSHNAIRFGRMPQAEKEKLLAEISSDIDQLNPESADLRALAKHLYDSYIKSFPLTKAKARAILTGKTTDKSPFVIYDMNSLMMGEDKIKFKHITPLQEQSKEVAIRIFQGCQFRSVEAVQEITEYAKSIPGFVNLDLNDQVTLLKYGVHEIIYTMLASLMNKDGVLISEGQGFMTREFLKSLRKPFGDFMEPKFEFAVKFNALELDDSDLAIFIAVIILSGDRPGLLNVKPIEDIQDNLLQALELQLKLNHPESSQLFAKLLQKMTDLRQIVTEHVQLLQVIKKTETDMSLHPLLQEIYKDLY

Retinoic acid receptor RXR-alpha (Homo sapiens), sequence (P19793 whole entry, looked up): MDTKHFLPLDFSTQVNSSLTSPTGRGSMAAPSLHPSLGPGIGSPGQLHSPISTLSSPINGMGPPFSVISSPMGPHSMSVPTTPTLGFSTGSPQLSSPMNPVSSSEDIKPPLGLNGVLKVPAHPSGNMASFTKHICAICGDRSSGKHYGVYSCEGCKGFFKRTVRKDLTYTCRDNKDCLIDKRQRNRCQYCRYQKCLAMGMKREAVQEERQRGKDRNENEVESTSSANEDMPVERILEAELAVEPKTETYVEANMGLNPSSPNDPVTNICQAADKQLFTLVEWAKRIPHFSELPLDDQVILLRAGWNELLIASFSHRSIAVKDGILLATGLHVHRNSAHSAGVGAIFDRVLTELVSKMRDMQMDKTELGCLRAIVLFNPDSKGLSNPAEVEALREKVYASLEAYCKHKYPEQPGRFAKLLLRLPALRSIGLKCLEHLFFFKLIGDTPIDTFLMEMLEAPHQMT
Thyroid hormone receptor beta (Homo sapiens), sequence (P10828 whole entry, looked up): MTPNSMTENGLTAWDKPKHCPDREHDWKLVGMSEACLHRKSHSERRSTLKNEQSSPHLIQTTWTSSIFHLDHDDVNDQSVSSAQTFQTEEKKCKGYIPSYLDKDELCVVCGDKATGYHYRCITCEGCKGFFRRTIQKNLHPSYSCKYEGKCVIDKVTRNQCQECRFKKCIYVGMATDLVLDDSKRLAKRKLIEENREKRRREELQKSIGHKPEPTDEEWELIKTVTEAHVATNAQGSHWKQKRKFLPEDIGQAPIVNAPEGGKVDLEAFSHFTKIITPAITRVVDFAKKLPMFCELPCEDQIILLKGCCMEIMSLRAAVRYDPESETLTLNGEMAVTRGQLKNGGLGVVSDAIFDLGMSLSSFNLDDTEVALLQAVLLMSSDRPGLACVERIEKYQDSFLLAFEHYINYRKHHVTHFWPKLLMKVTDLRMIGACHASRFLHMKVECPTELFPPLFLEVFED
Vitamin D3 receptor (Homo sapiens), sequence (P11473 whole entry, looked up): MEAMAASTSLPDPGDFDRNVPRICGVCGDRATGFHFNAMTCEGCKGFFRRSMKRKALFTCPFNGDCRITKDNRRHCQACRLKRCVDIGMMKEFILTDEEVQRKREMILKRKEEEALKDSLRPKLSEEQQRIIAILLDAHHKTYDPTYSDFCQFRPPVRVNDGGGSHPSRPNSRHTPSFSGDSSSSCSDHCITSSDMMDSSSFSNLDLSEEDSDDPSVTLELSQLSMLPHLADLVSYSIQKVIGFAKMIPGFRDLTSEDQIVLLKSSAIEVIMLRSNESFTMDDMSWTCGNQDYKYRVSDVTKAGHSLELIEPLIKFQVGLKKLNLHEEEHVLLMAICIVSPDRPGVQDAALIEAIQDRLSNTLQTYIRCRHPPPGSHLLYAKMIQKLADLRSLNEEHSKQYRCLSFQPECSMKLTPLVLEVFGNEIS
Peroxisome proliferator-activated receptor delta (Homo sapiens), sequence (Q03181 whole entry, looked up): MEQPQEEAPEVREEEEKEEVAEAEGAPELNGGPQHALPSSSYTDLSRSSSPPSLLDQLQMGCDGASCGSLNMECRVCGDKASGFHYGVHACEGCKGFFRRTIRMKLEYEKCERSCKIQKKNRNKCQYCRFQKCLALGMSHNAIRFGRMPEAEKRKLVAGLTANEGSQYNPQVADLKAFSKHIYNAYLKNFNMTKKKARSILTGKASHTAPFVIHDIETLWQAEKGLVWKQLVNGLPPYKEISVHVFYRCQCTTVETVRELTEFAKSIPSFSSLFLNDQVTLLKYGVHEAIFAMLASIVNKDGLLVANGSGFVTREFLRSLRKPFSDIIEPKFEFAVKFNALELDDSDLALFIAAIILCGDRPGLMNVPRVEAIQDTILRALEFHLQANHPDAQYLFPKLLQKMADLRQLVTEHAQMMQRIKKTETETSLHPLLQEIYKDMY
Peroxisome proliferator-activated receptor alpha (Homo sapiens), sequence (Q07869 whole entry, looked up): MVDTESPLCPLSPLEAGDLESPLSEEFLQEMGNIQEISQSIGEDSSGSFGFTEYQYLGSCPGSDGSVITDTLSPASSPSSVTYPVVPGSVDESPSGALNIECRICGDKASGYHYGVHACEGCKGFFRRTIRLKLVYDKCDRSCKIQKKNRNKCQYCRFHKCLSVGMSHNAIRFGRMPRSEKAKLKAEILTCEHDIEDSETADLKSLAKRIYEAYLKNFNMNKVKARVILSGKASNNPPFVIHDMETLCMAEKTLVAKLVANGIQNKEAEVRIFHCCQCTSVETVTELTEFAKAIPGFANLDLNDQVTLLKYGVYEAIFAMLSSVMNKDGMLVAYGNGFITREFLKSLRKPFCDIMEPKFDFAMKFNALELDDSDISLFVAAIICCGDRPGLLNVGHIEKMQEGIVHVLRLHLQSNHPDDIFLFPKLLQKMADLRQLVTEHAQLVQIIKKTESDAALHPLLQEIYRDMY
Nuclear receptor subfamily 1 group I member 2 (Rattus norvegicus), sequence (Q9R1A7 whole entry, looked up): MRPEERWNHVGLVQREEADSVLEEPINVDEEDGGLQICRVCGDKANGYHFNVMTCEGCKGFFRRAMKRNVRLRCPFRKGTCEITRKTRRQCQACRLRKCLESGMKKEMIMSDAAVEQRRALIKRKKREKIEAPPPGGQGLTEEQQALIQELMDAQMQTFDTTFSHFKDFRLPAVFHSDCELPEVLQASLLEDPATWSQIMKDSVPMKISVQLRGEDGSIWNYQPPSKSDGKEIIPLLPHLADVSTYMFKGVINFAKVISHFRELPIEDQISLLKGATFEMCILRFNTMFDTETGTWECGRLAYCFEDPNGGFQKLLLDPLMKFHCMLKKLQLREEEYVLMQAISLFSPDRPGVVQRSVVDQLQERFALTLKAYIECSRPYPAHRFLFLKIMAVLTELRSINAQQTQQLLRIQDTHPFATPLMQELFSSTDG

Take `C/C=C/C/C=C\CCCCCCCCOC(C)=O`: the max response in assay [1] is 15.9%; in [5], -14.4%; in [8], -5.66%; in assay [9], -0.494% (inactive); in assay [13], -1.2% (inactive); in assay [15] it was 5.44% (inactive). Besides, the max response in [16] was 0.639% (inactive); in assay [18], 0.0563% (inactive). Besides, the Potency entry in assay [2], in assay [3], in assay [6], in [7], in assay [14] and in assay [17] was “inactive” each time. In addition, the outcome in assay [4] and in [19] was inactive. For the same molecule, the activation was -0.736% (inactive) in assay [10], -0.792% (inactive) in assay [11] and 1.59% (inactive) in assay [12].
For the molecule `CO[Si](CCCNCCN)(OC)OC`, the max response in assay [1] is 40.3%; in [5] it was 7.5%; in [8] it was -7.95%; in assay [13], 0.748% (inactive); in [16], -6.23% (inactive); in [18], 4.5% (inactive). The Potency result in assay [2], in assay [3], in assay [6], in assay [7], in [14] and in [17] was “inactive” in each case. For the same molecule, the molecule was classed as inactive in assay [20], in assay [4] and in assay [19].
`CCCCN(CCCC)CCCCCCN(CCCC)CCCC`: the max response in [1] is 6.65%; in assay [5], -14.8%; in assay [13] it was -0.567% (inactive); in assay [15] it was -9.43% (inactive); in assay [16], -21.9% (inactive); in assay [18], 4.27% (inactive). Also, the Potency result in assay [2], in assay [3], in [6], in assay [7], in [14] and in [17] was “inactive” each time. In addition, the outcome in assay [20] and in [19] was inactive. The activation was -4.69% (inactive) in assay [10] and 1.73% (inactive) in assay [12].
For the molecule `C=CCCCCCCCCCCCC`, the max response in assay [1] was 14.9%; in assay [5] it was -6.65%; in [8], -3.7%; in [9], 10.9% (inactive); in assay [13], -1.61% (inactive); in assay [18] it was 1.46% (inactive). The Potency result in assay [2], in [3], in assay [6], in [7], in assay [14] and in [17] was “inactive” in each case. The molecule was called inactive in assay [20], in [4] and in [19]. In addition, the activation in [12] was 0.249% (inactive).
Regarding `C[Si](C)(Cl)[Si](C)(C)Cl`, the max response in [1] was -22.7%; in [5] it was -0.475%; in assay [8], -27.8%; in [13], 1.76% (inactive); in assay [15], -9.32% (inactive); in [18] it was -0.179% (inactive). The Potency result in [2], in [3], in assay [6], in [7], in assay [14] and in [17] was “inactive” each time. Further, the outcome in assay [20] and in [19] was inactive. Moreover, the values for the activation in [10], in assay [11] and in [12] were -0.0629% (inactive), -1.24% (inactive) and -0.723% (inactive), respectively.
For the molecule `COC(=O)C(C)Oc1ccc(Oc2ncc(C(F)(F)F)cc2Cl)cc1` (stereo not drawn), the max response was -16.8% in assay [1], 5.42% in assay [8], -74.4% (inactive) in assay [9] and -3.2% (inactive) in assay [18]. Also, the Potency result in assay [2], in assay [3], in [7], in assay [14] and in assay [17] was “inactive” in each case. Further, the values for the activation in [10] and in [12] were -4.64% (inactive) and 0.251% (inactive), respectively. The call in assay [19] was inactive.
For `C=C(C)C(=O)OCCN(C)C`, the max response is -44.3% in [1]; 0.555% in assay [8]; 6.15% (inactive) in assay [9]; -0.281% (inactive) in [13]; -4.72% (inactive) in [15]; 5.37% (inactive) in [18]. Besides, the Potency entry in [2], in assay [7], in assay [14] and in assay [17] was “inactive” throughout. The molecule was called inactive in assay [4] and in [19]. The activation in assay [12] was 0.477% (inactive).
